From ChEMBL document CHEMBL3433997, “St. Jude Leishmania screening dataset” (2016)

Key:
Format in all cases: functional
[1] = target: Solute carrier family 2, facilitated glucose transporter member 1 (Homo sapiens) (UniProt P11166); test: ST_JUDE_LEISH: Cytotoxicity at 2uM final concentration against transgenic Leishmania Mexicana promastigotes LmGLUT1 that are glucose transport deficient and complemented with the human glucose transporter GLUT1. Activity is measured by DNA content using SYBR green in vitro
Solute carrier family 2, facilitated glucose transporter member 1 (Homo sapiens), sequence (P11166 whole entry): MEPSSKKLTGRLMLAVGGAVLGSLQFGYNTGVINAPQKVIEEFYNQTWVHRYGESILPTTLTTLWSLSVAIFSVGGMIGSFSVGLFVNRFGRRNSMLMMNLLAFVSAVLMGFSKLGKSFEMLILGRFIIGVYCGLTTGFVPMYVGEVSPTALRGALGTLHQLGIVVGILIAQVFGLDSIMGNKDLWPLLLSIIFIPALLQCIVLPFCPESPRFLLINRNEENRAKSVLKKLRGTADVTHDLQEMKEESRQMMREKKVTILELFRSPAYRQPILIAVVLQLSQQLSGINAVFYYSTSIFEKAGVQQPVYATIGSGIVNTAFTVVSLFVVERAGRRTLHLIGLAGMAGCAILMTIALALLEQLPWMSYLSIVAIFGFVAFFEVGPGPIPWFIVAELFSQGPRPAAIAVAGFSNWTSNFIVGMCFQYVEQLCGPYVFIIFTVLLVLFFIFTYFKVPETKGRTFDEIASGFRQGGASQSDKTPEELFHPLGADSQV

[2] = target: Hexose transporter 1 (Plasmodium falciparum) (UniProt O97467); test: ST_JUDE_LEISH: Cytotoxicity at 2uM final concentration against transgenic Leishmania Mexicana promastigotes LmPfHT that are glucose transport deficient and complemented with the Plasmodium falciparum hexose transporter. Activity is measured by DNA content using SYBR green in vitro
[3] = target: Glucose transporter (Leishmania mexicana) (UniProt O61059); test: ST_JUDE_LEISH: Cytotoxicity at 2uM final concentration against transgenic Leishmania Mexicana promastigotes LmGT2 that are glucose transport deficient and complemented with the L. Mexicana glucose transporter 2. Activity is measured by DNA content using SYBR green in vitro

SMILES | inhibition [1] [%] | inhibition [2] [%] | inhibition [3] [%]
COc1ccc(C(=O)C2CCN(CCCCNC(=O)c3ccc(NC(=O)c4cc(Cl)cc(Cl)c4)cc3)CC2)cc1 | 3.02 | 4.08 | 2.05
O=C(NCCCCN1CCC(c2ccc3c(c2OCCN2CCCC2=O)CCCC3)CC1)c1ccc(-c2ccc(C(F)(F)F)cc2)cc1 | -1.16 | 0.75 | -0.45
CN(C)CCN(C)Cc1ccc(-c2cccc(NC(=O)c3ccc(Cl)cc3)c2)cc1 | 4.75 | 2.96 | 1.03
COc1ccc(-c2cc(-c3nc4cc(CN)ccc4[nH]3)c(=O)n(C)c2)cc1OC | 0.63 | 0.83 | -0.74
COc1ccc(-c2ccc(CNC(=O)c3ccc(C#N)cc3)c(F)c2)cc1CN1CCCN(C)CC1 | 0.92 | 0.66 | -3.44
COc1cc(C=Cc2ccc3ccccc3n2)cc(Br)c1OCC(=O)N(C)C | 6.85 | -1.14 | -0.95
CC(C)(C)OC(=O)NCc1ccc(Nc2nnc(-c3cccc(OCC(=O)NCc4cc(C(F)(F)F)cc(C(F)(F)F)c4)c3)o2)cc1 | 0.8 | 1.63 | 1.12
CC(C)C[C@H](NC(=O)c1ccc(OCCN2CCOCC2)cc1)C(=O)N[C@H](/C=N/NC(=O)OC(C)(C)C)CCc1ccccc1 | 9.41 | 8.52 | 5.94
Cc1cc(C)c(C)c(OCCCON2C(=N)N=C(N)NC2(C)C)c1C | 1.55 | -0.22 | 2.17
CCCN(CCC)C(=O)c1cc(C(=O)N[C@@H](Cc2ccccc2)[C@H](O)CNC2CC2)cc(N2CCCCS2(=O)=O)c1 | 2.88 | 2.88 | 1.62
COc1cc(Cc2cnc(N)nc2N)cc(OCCn2ccccc2=O)c1OC | 2.42 | 2.33 | 1.46
COc1cc2nc(SCCCC#N)n(C3CCCCCC3)c(=N)c2cc1OC | 7.27 | 5.84 | 2.84
Cc1cc(O)c(-c2ccc(Oc3ccc(F)cc3)cc2)c(C)n1 | 0.78 | -0.19 | -3.08
CCc1ccccc1N1CCN(CCCCNC(=O)c2ccc(NC(=O)c3ccc(Cl)cc3)cc2)CC1 | 2.51 | 2.19 | 0.44
COC(=O)c1cccc(CNCc2ccc(-c3ccc(-c4nc5cccc(C)c5[nH]4)s3)cc2)c1 | 6.31 | 2.96 | 1.56
O=C(Nc1ccc(Cn2ncc(N3CCCNCC3)c(Cl)c2=O)cc1)Nc1cccc(Oc2ccccc2)c1 | 2.36 | 2.39 | 1.79

SMILES | inhibition [1] [%] | inhibition [2] [%] | inhibition [3] [%]
O=C(NCC(NCCCNc1cc(=O)c2ccccc2[nH]1)c1cc(Br)cc(Br)c1)C1=CCCC1 (stereo not drawn) | 3.18 | 4.82 | 5.79
Clc1ccccc1CNc1noc(-c2sccc2Br)n1 | 0.33 | 2.84 | 1.17
CCc1cn2c3c(cc(C(=O)N[C@@H](Cc4ccccc4)[C@H](O)CNC4CCCCC4)cc13)N(C)S(=O)(=O)C2 | 2.09 | 2.23 | 2.69
CCCCOC(=O)C1=C(C)NC2=C(C(=O)CC(c3ccc(OC)c(OC)c3)C2)C1c1ccc(O)cc1 (stereo not drawn) | 10.4 | 1.48 | 3.3
COc1ccccc1NC(=O)c1cc(C(=O)c2cc(Cl)ccc2O)cn(-c2ccccc2OC)c1=O | 5.19 | 5.3 | 4.07
CCc1cc(NC2CCN(C)CC2)nc(Nc2cccc(OC)c2)n1 | 15 | 10 | 6.53
O=C(NCCN1CCN(S(=O)(=O)c2ccc(OC3CCNCC3)c(Br)c2)CC1)c1ccc(Cl)c(Cl)c1 | 3.33 | 3.46 | 4.49
CS(=O)(=O)c1ccc(CNCc2ccc(-c3ccc(-c4nc5cc(C(F)(F)F)ccc5[nH]4)s3)cc2)cc1 | 12 | 10.7 | 9.87
O=C(Nc1cccc(Cl)c1Cl)N1CCc2cc3nccc(N4CCN5CCC[C@H]5C4)c3cc21 | -0.2 | 1.06 | 3.39
CC(C)CC(=O)NC1CCN(Cc2c(-c3cccs3)nc3ccccc3c2C(=O)N[C@@H](C)C2CCCCC2)CC1 | 6.03 | 4.72 | 4.36
O=C(NC1CCCC1)c1ccc(N2CCC(NCc3cccc(C(F)(F)F)c3)CC2)cc1 | -0.33 | -0.97 | 0.59
Cn1c(N)cc(-c2cccc(I)c2)c2c(=O)nc(N)nc1-2 | 4.12 | 4.5 | 2.89
Cc1ccc(C(=O)Nc2ccc(OC3CCN(CCC(C)C)C3)c(Cl)c2)cc1 (stereo not drawn) | 3.79 | 4.8 | 3.43
O=C(Nc1ccc(-c2nc3ccccc3[nH]2)cc1)C1CCN(Cc2cccc(F)c2F)CC1 | 24.2 | 28.4 | 16
CNc1ccc(CNCc2cccc(-c3ccc(-c4nc5cccc(C)c5[nH]4)s3)c2)cc1 | 8.15 | 5 | 6.79
